Test results from PubChem BioAssay.
Activity calls are given as the source filed them. The rule behind the calls is not given here.

Assay: Brca1-Bard1 BiLC signal decrease – luminescence, single concentration, counter-screen for Mdm2/MdmX interaction inhibitor project, confirmation (AID 504668)
Conditions: Brca1/Bard1 bimolecular luciferase complementation counterscreen, at 8 µM, stronger effect = higher value

SMILES | inhibition
O=C(/C=C/c1ccc2ccccc2n1)N1CCN(S(=O)(=O)c2ccc(F)cc2)CC1 | 35.1% (active)
CCOC(=O)COc1ccc(/C=C/[N+](=O)[O-])c(OCC(=O)OCC)c1 | 23.7% (active)
CC(=O)NC(c1cccc([N+](=O)[O-])c1)c1ccc2cccnc2c1O (stereo not given) | 23.7% (active)
O=C(Nc1nc(-c2ccccn2)cs1)c1ccccc1-n1cnnn1 | 29.6% (active)
Cc1ccc(S(=O)(=O)c2c(C)nn(C(C)(C)C)c2OC(=O)c2ccc(Br)o2)cc1 | 29.3% (active)
O=C(CNc1ccc(F)cc1)N/N=C/c1c(O)ccc2ccccc12 | 27.9% (active)
S=c1[nH]nc(-c2cc(-c3ccccc3)n[nH]2)n1/N=C/C(Br)=C/c1ccccc1 | 24.2% (active)
O=C(Nc1cccc(Cl)c1)Nc1nnc(CSCCOc2ccc(Cl)cc2)s1 | 23% (active)
Cc1ccc(C(=O)N/N=C/c2c(O)ccc3ccccc23)cn1 | 26.6% (active)
COc1ccc(O)c(/C=N/NC(=O)c2ccc(CSc3nc(C)cc(C)n3)cc2)c1 | 30.7% (active)
CC(C)CCNC(=O)C(c1ccncc1)N(Cc1cccs1)C(=O)Cn1nnc(-c2ccc(F)cc2)n1 (stereo not given) | 26.3% (active)
CC1CCN(S(=O)(=O)c2ccc(C(=O)Nc3nnc(-c4ccco4)o3)cc2)CC1 | 34.2% (active)
COc1ccc(C(=O)C(CN2CCOCC2)c2ccccc2)cc1 (stereo not given) | 27.4% (active)
CCc1ccccc1OCC(=O)Nc1nc(-c2cccnc2)cs1 | 35.6% (active)
C=CCNC(=S)N/N=C(\C)c1ccccn1 | 31.6% (active)
Cc1[nH]c(N=Nc2ccccc2)nc1N=Nc1ccccc1 | 24.1% (active)
COc1cc(/C=C/C(=O)c2ccc(O)cc2)ccc1OCC#N | 35.9% (active)
CCn1c(C)cc(C(=O)CN2C(=O)c3ccccc3S2(=O)=O)c1C | 23.2% (active)
FC(F)(F)c1cnc(NNC(=S)Nc2ccc(Cl)cc2)c(Cl)c1 | 23.3% (active)
COc1ccc(/C(C)=N/NC(=O)c2cccc(S(=O)(=O)N3CCCC3)c2)c(O)c1 | 34.4% (active)

SMILES | inhibition
C[C@@]12C(=O)Nc3cc(Cl)ccc3C(=O)N1[C@H]1c3cc(Br)ccc3OC[C@@H]1[C@@H]2c1ccccc1 | 30.8% (active)
CCOC(=O)C1=C(C)n2c(s/c(=C/c3cccc([N+](=O)[O-])c3)c2=O)=NC1c1ccc(O)c(OC)c1 (stereo not given) | 26.4% (active)
COc1ccc(/C=C2\SC(=S)N(CCC(=O)NCCc3ccc(O)cc3)C2=O)cc1 | 27.4% (active)
Cn1c(C(=O)NCc2cccs2)cc2oc3ccccc3c21 | 27.7% (active)
CCCC(O)(CCC)C(=O)NN(C(=O)CCl)c1cccc(C)c1 | 23.7% (active)
O=C(c1ccc(Br)cc1)C(CN1CCOCC1)c1ccccc1 (stereo not given) | 24.6% (active)
Cc1cc(C(=O)CSc2nnc3ccccn23)c(C)n1-c1ccccc1 | 29.6% (active)
CC[C@@]1(C(=O)OC)N[C@H](CN(C)C(=O)Nc2ccc(C(F)(F)F)cc2)[C@@H]2C(=O)N(Cc3ccccc3)C(=O)[C@@H]21 | 32.2% (active)
O=c1nc(Nc2ccc(OCc3ccccc3)cc2)sc2ncccc12 | 23.4% (active)
C/C(=N\NC(=O)c1cc2ccccc2cc1O)c1ccccn1 | 24.3% (active)
CN1CCc2c(sc(NC(=O)c3ccc(S(=O)(=O)N4CCc5ccccc54)cc3)c2C(N)=O)C1 | 24.1% (active)
Oc1ccc(Br)cc1CNc1cccc2cccnc12 | 25.6% (active)
Cc1ccc(C(=O)Nc2nc(-c3ccccn3)cs2)s1 | 34.6% (active)
Nc1nonc1-c1nc2ccccc2n1CC(=O)Nc1ccccc1 | 24.8% (active)
O=C(NN=C(c1ccccc1)c1ccccn1)c1ccccc1 | 27.4% (active)
COc1cc2c(ccc3cc(OC)c(OC)c(O)c32)cc1O | 31.4% (active)
Cc1ccc(N=c2c([N+](=O)[O-])nn(-c3ccc4c(c3)OCCO4)n2O)cc1F | 23.7% (active)
O=C(/C=C/c1ccc(OCc2c(F)cccc2Cl)cc1)N1CCOCC1 | 27.7% (active)
CCN(CC)C(=O)N1c2ccccc2C=Cc2ccccc21 | 33.7% (active)
COc1ccc2cc(C(=O)N/N=C/c3sc4ccccc4c3O)ccc2c1 | 32.4% (active)
